Holding throughout (design): scale not given: direction of the effect not stated beside the values
The target in assay [1] is Protein translocase subunit SecA (Escherichia coli (strain K12)) (UniProt P10408). Kind of assay: Assay to Identify E. coli SecA ATPase Inhibitors. Format: functional. As to conditions: 30 µM.
In assay [2] the target is T1, Ubiquitin-activating enzyme e1, putative (Leishmania donovani (strain BPK282A1)) (UniProt E9BSI1).
T1 sequence (whole entry): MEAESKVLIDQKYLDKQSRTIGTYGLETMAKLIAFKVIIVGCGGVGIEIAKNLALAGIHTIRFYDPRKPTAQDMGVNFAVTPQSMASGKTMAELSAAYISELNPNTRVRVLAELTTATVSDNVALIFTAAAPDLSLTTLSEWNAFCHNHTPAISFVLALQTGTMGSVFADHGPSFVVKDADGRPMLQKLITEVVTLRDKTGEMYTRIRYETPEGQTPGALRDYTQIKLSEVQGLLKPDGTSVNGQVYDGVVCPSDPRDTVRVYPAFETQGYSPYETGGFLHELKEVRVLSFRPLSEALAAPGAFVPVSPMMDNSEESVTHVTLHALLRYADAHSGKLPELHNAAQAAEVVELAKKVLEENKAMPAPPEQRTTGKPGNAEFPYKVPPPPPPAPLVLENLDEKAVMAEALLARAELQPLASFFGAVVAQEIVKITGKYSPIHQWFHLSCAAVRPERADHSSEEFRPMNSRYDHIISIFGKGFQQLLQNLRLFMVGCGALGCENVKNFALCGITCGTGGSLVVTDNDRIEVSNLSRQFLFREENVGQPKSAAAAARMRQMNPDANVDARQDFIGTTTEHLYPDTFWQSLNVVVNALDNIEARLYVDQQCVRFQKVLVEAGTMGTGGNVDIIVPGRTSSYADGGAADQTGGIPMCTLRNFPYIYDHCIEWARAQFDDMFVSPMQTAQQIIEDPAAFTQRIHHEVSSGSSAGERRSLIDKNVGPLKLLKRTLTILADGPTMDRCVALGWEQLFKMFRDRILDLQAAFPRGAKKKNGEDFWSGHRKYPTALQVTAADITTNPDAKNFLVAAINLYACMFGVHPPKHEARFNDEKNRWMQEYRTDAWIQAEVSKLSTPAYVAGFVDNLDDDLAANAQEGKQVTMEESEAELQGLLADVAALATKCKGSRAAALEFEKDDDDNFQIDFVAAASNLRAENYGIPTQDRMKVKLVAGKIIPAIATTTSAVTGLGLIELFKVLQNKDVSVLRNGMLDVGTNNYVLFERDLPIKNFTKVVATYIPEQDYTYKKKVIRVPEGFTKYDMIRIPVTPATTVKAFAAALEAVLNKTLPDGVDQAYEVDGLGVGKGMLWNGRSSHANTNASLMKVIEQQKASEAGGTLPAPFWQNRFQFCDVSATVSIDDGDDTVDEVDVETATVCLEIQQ
Description: Leishmania donovani Ubiquitin Activating Enzyme (LdE1). In kind it is functional. Particulars: 30 µM.

In assay [3] the target is AMP-activated protein kinase, AMPK (Homo sapiens) (UniProt P54646+O43741+P54619+Q9UGJ0+Q9Y478+Q13131+Q9UGI9). Kind of assay: AMP-dependent Kinase enzyme assay. An in vitro enzyme assay that detects ADP turnover that is directly proportional to AMPK activity. This uses naive AMPK that is activated during the assay with MK-8722. In kind it is functional. As to conditions: 30 µM.

The target in assay [4] is Sialic acid-binding Ig-like lectin 9 (Homo sapiens) (UniProt Q9Y336). Kind of assay: Hs-Siglec9 ALPHAscreen SOP 20170721. Particulars: 10 µM. (Bead proximity is the source of the signal in Alpha formats.)
Chain of Sialic acid-binding Ig-like lectin 9 (Homo sapiens) (Q9Y336 whole entry): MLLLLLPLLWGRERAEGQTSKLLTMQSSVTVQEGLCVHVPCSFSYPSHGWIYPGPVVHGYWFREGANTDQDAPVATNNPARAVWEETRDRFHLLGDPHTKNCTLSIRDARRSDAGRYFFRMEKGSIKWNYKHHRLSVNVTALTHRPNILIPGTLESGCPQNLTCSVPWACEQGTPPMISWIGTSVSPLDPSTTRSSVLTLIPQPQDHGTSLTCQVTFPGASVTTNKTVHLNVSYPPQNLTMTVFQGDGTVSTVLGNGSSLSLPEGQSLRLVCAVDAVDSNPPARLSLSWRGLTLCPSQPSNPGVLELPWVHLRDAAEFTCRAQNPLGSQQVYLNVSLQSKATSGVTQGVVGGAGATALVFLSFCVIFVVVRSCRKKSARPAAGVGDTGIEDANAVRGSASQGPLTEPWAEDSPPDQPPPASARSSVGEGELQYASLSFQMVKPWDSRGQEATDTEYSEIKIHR
The subject of another assay is Trypanosoma cruzi. Kind of assay: Trypanosoma cruzi phosphomannomutase and mannose-1-phosphate guanylyltransferase assay. In kind it is functional. As to conditions: 10 µM.
Assay [5] has as its target T2, Arginase-2, mitochondrial (Homo sapiens) (UniProt P78540).
T2 sequence (whole entry): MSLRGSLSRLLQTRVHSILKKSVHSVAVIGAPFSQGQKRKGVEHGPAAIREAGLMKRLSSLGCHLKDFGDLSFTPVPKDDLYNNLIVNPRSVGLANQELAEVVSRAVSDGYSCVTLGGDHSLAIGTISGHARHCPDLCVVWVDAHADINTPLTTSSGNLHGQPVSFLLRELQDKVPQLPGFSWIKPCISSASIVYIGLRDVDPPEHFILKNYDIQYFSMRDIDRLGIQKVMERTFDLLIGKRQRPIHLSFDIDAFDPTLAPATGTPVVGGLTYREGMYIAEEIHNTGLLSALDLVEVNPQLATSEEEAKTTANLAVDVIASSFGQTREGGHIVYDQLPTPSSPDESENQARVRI
Description: in vitro enzyme assay to detect the production of urea directly proportional to the activity of Arginase II. Note: in the data most compounds retested in dose-response had high values. As to conditions: 33.3 µM. In kind it is functional.

Assay [6] addresses T3, Proteasome subunit beta (Trypanosoma cruzi) (UniProt O96673).
T3 sequence (whole entry): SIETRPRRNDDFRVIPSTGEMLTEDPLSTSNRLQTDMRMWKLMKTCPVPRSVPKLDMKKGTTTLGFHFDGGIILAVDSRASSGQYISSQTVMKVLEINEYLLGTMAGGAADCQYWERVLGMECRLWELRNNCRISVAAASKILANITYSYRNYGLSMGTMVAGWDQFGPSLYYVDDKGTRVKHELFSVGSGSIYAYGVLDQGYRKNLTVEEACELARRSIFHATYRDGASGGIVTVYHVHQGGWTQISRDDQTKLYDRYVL
Kind of assay: Trypanosoma cruzi proteasome chymotrypsin-like activity (TcProtChymo) assay. Note: in the data most compounds retested in dose-response had high values. Format: functional. As to conditions: 9.37 µM.

For the next assay, the species on record is Homo sapiens. Description: To identify inhibition of the IFN signalling (Jak-Stat) pathway via expression of an eGFP reporter gene under the control of an IFN-stimulated response element (ISRE) containing MxA promoter. In kind it is functional. Particulars: 30 µM. (In general: A reporter such as luciferase makes a cellular process visible.)
Assay [7] concerns the target T4, Tyrosyl-tRNA synthetase, putative (Trypanosoma cruzi (strain CL Brener)) (UniProt Q4DSP6).
T4 sequence (whole entry): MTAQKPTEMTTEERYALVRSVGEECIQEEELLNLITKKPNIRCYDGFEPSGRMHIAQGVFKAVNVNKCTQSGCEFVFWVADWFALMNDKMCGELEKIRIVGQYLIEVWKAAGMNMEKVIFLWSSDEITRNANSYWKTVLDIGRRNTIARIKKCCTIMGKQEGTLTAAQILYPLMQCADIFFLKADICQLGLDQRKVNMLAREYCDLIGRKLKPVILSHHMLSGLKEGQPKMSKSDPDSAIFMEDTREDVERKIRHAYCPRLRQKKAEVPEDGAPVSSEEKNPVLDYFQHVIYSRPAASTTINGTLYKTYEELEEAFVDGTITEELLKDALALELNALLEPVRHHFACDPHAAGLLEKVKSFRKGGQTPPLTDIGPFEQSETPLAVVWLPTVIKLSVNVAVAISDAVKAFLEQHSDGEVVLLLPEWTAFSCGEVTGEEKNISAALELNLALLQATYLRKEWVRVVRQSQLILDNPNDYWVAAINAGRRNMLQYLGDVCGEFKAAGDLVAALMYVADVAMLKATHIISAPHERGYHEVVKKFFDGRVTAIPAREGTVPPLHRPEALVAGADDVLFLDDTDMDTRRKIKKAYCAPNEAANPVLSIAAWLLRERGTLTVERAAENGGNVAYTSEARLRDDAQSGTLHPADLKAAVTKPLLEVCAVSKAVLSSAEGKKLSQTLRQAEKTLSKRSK
Description: Trypanosoma cruzi tyrosyl tRNA synthetase (TcYRS) _High Tyrosine SOP. Note: in the data most compounds retested in dose-response had high values. Format: functional. As to conditions: 30 µM.

In assay [8] the target is T4, Tyrosyl-tRNA synthetase, putative (Trypanosoma cruzi (strain CL Brener)). Kind of assay: Trypanosoma cruzi tyrosyl tRNA synthetase (TcYRS) SOP. In kind it is functional. Particulars: 30 µM.
Assay [9] has as its target Chromo domain-containing protein 1 (Saccharomyces cerevisiae (strain ATCC 204508 / S288c) (Baker's yeast)) (UniProt P32657). Kind of assay: ScCHD-1 Enzyme Inhibition Assay. Note: in the data most compounds retested in dose-response had high values. Format: functional. As to conditions: 30 µM.

For some of these results: Entries with a potency or affinity are not part of this list.

Chain of Protein translocase subunit SecA (Escherichia coli (strain K12)) (P10408 whole entry): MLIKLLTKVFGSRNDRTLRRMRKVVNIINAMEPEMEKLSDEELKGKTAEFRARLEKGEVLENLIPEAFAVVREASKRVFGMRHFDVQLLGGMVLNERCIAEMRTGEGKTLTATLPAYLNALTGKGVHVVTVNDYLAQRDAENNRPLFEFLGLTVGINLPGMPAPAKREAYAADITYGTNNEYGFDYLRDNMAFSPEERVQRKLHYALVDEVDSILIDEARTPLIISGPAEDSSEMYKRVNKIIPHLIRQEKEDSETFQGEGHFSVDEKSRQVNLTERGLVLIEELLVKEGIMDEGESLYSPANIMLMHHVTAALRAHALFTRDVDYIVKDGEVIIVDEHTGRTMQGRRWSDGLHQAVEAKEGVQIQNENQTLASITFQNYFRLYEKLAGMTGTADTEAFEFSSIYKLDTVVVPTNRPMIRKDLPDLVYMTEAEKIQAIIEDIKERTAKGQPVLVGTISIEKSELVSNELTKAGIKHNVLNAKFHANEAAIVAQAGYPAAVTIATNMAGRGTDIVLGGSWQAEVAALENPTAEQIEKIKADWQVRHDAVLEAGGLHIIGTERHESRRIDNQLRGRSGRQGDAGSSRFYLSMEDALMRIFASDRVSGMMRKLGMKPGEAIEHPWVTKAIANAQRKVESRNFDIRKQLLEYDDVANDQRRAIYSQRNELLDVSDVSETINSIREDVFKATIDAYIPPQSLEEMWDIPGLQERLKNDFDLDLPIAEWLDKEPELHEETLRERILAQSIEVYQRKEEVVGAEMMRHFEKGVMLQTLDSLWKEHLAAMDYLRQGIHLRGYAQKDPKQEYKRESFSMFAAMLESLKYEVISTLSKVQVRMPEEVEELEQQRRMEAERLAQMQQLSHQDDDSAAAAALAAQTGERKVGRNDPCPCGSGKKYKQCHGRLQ
Chain of Chromo domain-containing protein 1 (Saccharomyces cerevisiae (strain ATCC 204508 / S288c) (Baker's yeast)) (P32657 whole entry, the tested form may be a part): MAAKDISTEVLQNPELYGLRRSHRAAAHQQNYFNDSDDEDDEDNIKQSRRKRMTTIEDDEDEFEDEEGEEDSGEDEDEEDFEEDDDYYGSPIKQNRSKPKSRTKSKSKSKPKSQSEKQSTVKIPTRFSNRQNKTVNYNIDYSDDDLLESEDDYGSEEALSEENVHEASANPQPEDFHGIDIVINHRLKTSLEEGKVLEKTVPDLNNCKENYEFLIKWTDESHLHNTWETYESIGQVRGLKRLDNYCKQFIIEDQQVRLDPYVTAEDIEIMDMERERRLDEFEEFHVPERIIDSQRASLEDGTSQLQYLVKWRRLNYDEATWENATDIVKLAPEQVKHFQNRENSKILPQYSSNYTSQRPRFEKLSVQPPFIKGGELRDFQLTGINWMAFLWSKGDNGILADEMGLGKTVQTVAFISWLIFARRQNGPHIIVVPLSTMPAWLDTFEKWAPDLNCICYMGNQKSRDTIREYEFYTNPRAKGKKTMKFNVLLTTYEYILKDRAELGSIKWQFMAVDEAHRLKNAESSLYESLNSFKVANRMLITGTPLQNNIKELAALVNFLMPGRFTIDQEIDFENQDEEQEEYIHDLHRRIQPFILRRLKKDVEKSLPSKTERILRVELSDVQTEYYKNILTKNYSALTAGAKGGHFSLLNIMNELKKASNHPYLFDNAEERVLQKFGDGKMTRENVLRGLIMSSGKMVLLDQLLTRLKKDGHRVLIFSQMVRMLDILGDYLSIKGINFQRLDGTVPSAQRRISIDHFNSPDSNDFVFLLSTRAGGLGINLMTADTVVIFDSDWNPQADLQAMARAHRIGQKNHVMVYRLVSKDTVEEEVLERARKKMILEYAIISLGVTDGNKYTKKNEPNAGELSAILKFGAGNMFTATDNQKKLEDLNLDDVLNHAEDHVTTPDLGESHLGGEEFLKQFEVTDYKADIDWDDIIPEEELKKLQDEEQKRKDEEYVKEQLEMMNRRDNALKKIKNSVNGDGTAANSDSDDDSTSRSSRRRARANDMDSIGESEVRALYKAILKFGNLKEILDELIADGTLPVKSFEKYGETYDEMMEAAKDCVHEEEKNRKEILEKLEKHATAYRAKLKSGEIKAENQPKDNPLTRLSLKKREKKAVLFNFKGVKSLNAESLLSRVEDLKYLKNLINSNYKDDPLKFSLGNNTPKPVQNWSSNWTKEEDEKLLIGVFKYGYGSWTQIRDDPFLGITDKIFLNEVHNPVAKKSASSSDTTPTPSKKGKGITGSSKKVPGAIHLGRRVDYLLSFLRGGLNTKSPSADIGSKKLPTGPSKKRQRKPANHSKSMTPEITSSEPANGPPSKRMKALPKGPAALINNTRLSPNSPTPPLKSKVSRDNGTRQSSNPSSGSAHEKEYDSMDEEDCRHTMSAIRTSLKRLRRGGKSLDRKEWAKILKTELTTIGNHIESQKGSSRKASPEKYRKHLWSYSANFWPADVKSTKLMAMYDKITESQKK

In the case of `O=C(CCc1ccccc1F)NS(=O)(=O)c1ccc2c(c1)OCCCO2`, the Percent Effect is -6.43% in assay [1]; 11.4% in assay [2]; 2.28% in assay [3]; 1.9% in [4]; -0.923% in the assay with Trypanosoma cruzi; -4.95% in [5]. In addition, the Percent Effect in assay [6] was 9.09%; in the assay listed under Homo sapiens, 6.8%; in assay [7] it was 2.08%; in assay [8], 12.7%; in assay [9] it was -20.4%.

`CC(=O)Nc1nc(C(=O)Nc2ccc(F)cc2)cs1`: the Percent Effect in [1] was -2.09%; in assay [2], 15.6%; in assay [3], 28%; in assay [4], -6.42%; in the assay with Trypanosoma cruzi, -1.86%; in assay [5] it was -15.4%. Also, the Percent Effect in assay [6] amounted to 16.7%; in the assay filed under Homo sapiens, 8.03%; in assay [7], 7.62%; in assay [8], 18.8%; in assay [9] it was 3.31%.

`Cc1ccc(C)c(C(=O)CN2C(=O)c3ccccc3CS2(=O)=O)c1`: the Percent Effect was -0.543% in assay [1]; -2.7% in [2]; -3.5% in assay [3]; 9.17% in [4]; 5.79% with Trypanosoma cruzi; 0% in [5]. Also, the Percent Effect in [6] was 18.1%; in the assay filed under Homo sapiens, 12%; in [7] it was -36.5%; in assay [8], -41.5%; in assay [9] it was 22.1%.

`COc1ccc(-c2noc(CNC(C)Cn3cccn3)n2)c(OC)c1` (stereo unspecified): the Percent Effect in assay [1] was -5.86%; in assay [2] it was 31.6%; in [3], -3.12%; in assay [4], -7.44%; in the assay with Trypanosoma cruzi, 2.15%; in assay [5], -2.52%. Besides, the Percent Effect in assay [6] is 9.9%; in the assay listed under Homo sapiens it was 17.3%; in [7] it was 5.42%; in assay [8], 25.9%; in [9] it was -11.8%.

In the case of `Cc1csc([C@@H]2C[C@@H]3CCN(C(=O)c4cc(C)on4)C[C@H]3O2)n1`, the Percent Effect in assay [1] was -3.41%; in assay [2], 20.8%; in assay [3] it was -1.54%; in [4], -4.81%; with Trypanosoma cruzi, 4.04%; in assay [5], 5.81%. Besides, the Percent Effect in [6] is 11.7%; in the assay filed under Homo sapiens, 12.7%; in assay [7], 4.23%; in assay [8], 16.7%; in assay [9], -9.47%.

On to `O=C(Cc1ccccc1F)N1CCN(C(=O)c2cccc(F)c2)CC1`, for which the Percent Effect was 0.735% in [1]; 7.89% in assay [2]; -4.8% in [3]; -9.01% in assay [4]; -7.69% in the assay with Trypanosoma cruzi; 3.55% in assay [5]. The Percent Effect is 18.9% in [6]; 13.3% in the assay listed under Homo sapiens; 0% in assay [7]; -59.7% in assay [8]; 27.2% in assay [9].

As to `Cc1nc(CNC(=O)NCCc2ccc(N(C)C)cc2)cs1`, the Percent Effect was -4.53% in assay [1]; 10.8% in [2]; 6.12% in [3]; 13.5% in [4]; 1.23% in the assay on Trypanosoma cruzi; -5.61% in [5]. Besides, the Percent Effect in assay [6] is -1.98%; in the assay filed under Homo sapiens it was -15.3%; in assay [7] it was 9.36%; in assay [8] it was 18.5%; in [9] it was -10.4%.

For `CC(=O)N1CCn2c(C(=O)N(C)C)cnc2C1`, the Percent Effect is -2.73% in assay [1]; 5.33% in assay [2]; 9.01% in [3]; -0.782% in [4]; -1.77% in the assay with Trypanosoma cruzi; -3.03% in assay [5]. The Percent Effect was 1.32% in assay [6]; 5.39% in the assay filed under Homo sapiens; 3.19% in assay [7]; 6.41% in assay [8]; -2.05% in assay [9].

On to `O=C(c1ccncc1)N1C[C@@H]2CC[C@H](C1)N(C(=O)N1CCOCC1)C2`, for which the Percent Effect in assay [1] is -0.807%; in assay [2] it was 2.67%; in assay [3], -4.2%; in assay [4], 3.79%; in the assay on Trypanosoma cruzi, -4.38%; in assay [5], 4.69%. In addition, the Percent Effect is 15.5% in assay [6]; 10.6% in the assay listed under Homo sapiens; 6.01% in assay [7]; 13.6% in assay [8]; -5.41% in [9].

With `Cc1cnc(N2CC3(CCN(C(=O)c4ccoc4)C3)C2)nc1`, the Percent Effect in assay [1] is -4.42%; in assay [2] it was 5.2%; in [3], 2.7%; in assay [4], 2.78%; with Trypanosoma cruzi, -3.64%; in [5] it was -30.3%. The Percent Effect in assay [6] is 15%; in the assay filed under Homo sapiens, 1.13%; in assay [7], 0%; in assay [8], 1.24%; in [9] it was -4.73%.

Regarding `Cn1ccc(C(=O)N2CCN(c3ncccn3)CC2)cc1=O`, the Percent Effect in assay [1] was -7.23%; in [2] it was 5.41%; in assay [3] it was 33.6%; in assay [4], 9.56%; in the assay with Trypanosoma cruzi, -3.49%; in assay [5], -2%. The Percent Effect is 6.13% in assay [6]; 4.12% in the assay filed under Homo sapiens; 3.45% in assay [7]; 11.1% in [8]; -2.92% in assay [9].

The values are drawn from ChEMBL document CHEMBL3988442, “University of Dundee, Small-Polar-MMV Screening Library” (2021).
